Data published in PubChem BioAssay AID1159580 (chemical genetic matrix, 2015).
The campaign covered roughly 5,500 compounds. About 2,000 (36%) were called active. About 18% were inconclusive and are not listed. Rule as the data show it: active = normalized growth mostly below about 0.91 (no sharp cut-off); inconclusive = no clear call, values can overlap the other calls; inactive = mostly above about 0.92. Some of the results follow. Where a SMILES comes first, the peptide text is derived from it. The star is where a group is joined. Cbz = O=C(OCc1ccccc1)*

Assay: chemical genetic growth profiling, strain panel (AID 1159580);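 also: tested at 20 µM; growth read once vehicle control cultures reached saturation at 30 °C; 1 = growth at the plate median or of vehicle wells; lower values mean less growth of the strain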
Conditions: S. cerevisiae deletion strains, growth OD
[1] = locus YAL040C, strain CLN3, active compounds read low
[2] = locus YCL061C, strain MRC1 (second series), active compounds read low
[3] = locus YDR363W, strain ESC2, active compounds read low
[4] = locus YER002W, strain NOP16, active compounds read low
[5] = locus YMR263W, strain SAP30, active compounds read low
[6] = locus YMR307W, strain GAS1, active compounds read low
[7] = locus YNL175C, strain NOP13, active compounds read low
[8] = locus YNL197C, strain WHI3, active compounds read low
[9] = locus YNL224C, strain SQS1, active compounds read low
[10] = locus YNL322C, strain KRE1, active compounds read low
[11] = locus YOR083W, strain WHI5 (second series), active compounds read low
[12] = locus YHR030C, strain SLT2, active compounds read low
[13] = locus YHR079C, strain IRE1, active compounds read low
[14] = locus YJL095W, strain BCK1, active compounds read low
[15] = locus YJR066W, strain TOR1, active compounds read low
[16] = locus YLR113W, strain HOG1, active compounds read low
[17] = locus YNL183C, strain NPR1, active compounds read low
[18] = locus YOR231W, strain MKK1, active compounds read low
[19] = locus YPL256C, strain CLN2, active compounds read low

Measured: normalized growth

CC(C)[C@H](NC(=O)OCc1ccccc1)C(=O)N[C@H](C=O)Cc1ccccc1 (Cbz-Val-Phe-aldehyde)
inactive: [1] 0.961 | [2] 1 | [3] 1.04 | [4] 0.993 | [5] 0.976 | [6] 1.02 | [7] 0.969 | [8] 0.969 | [9] 0.996 | [10] 1 | [11] 0.997

Cc1ccc(S(=O)(=O)N[C@@H](CCCCN)C(=O)CCl)cc1
inactive: locus YAL013W, strain DEP1, active compounds read low 1.02 | [1] 1.04 | [2] 1.01 | [3] 1.05 | [4] 1.02 | locus YGR229C, strain SMI1, active compounds read low 0.962 | locus YJR075W, strain HOC1, active compounds read low 0.995 | [5] 1.01 | [6] 1.01 | [7] 1.01 | [8] 1.02 | [9] 1.01 | [10] 1.02 | [11] 1.01 | locus YPL055C, strain LGE1, active compounds read low 1.03

CC(=O)NC(Cc1ccccc1)C(=O)O (stereo not drawn)
inactive: [12] 0.979 | [13] 0.984 | [14] 0.985 | [15] 0.91 | [16] 1.02 | [17] 0.89 | [18] 0.997 | [19] 0.984

COC(=O)[C@H](Cc1ccccc1)NC(=O)[C@@H](N)CC(=O)O (H-Asp-Phe-OMe)
inactive: locus YAL021C, strain ccr4, active compounds read low 1.01 | locus YAL026C, strain drs2, active compounds read low 1.01 | locus YAL030W, strain snc1, active compounds read low 1 | locus YBL061C, strain skt5, active compounds read low 1.02 | locus YBR009C, strain hhf1, active compounds read low 1.02 | locus YBR023C, strain chs3, active compounds read low 1.02 | locus YBR171W, strain sec66, active compounds read low 1.02 | locus YBR231C, strain swc5, active compounds read low 1.03 | locus YBR279W, strain paf1, active compounds read low 1.02 | locus YCL011C, strain gbp2, active compounds read low 1.02 | locus YCL016C, strain dcc1, active compounds read low 1.01 | locus YCL061C, strain MRC1, active compounds read low 1.01 | locus YCL069W, strain vba3, active compounds read low 1.02 | locus YCR088W, strain abp1, active compounds read low 1.01 | locus YDL005C, strain med2, active compounds read low 1 | locus YDL040C, strain nat1, active compounds read low 1.01 | locus YDR001C, strain nth1, active compounds read low 1.02 | locus YDR069C, strain doa4, active compounds read low 1.02 | locus YDR137W, strain rgp1, active compounds read low 1.01 | locus YDR159W, strain sac3, active compounds read low 1.02 | locus YDR195W, strain ref2 1.01 | locus YDR297W, strain sur2, active compounds read low 1.02 | locus YDR334W, strain swr1, active compounds read low 1.01 | locus YDR335W, strain msn5, active compounds read low 1.02 | locus YDR392W, strain spt3, active compounds read low 0.958 | locus YEL003W, strain gim4, active compounds read low 1.02 | locus YEL037C, strain rad23, active compounds read low 1.02 | locus YEL061C, strain CIN8 (second series), active compounds read low 1.01 | locus YER015W, strain faa2, active compounds read low 1.01 | locus YER016W, strain bim1, active compounds read low 1.01 | locus YER111C, strain swi4, active compounds read low 1.02 | locus YER155C, strain BEM2 (second series), active compounds read low 1.03 | locus YFR010W, strain ubp6, active compounds read low 1.02 | locus YGL167C, strain pmr1, active compounds read low 1.02 | locus YGL173C, strain kem1, active compounds read low 1.01 | locus YGL227W, strain vid30, active compounds read low 1.02 | locus YGL240W, strain doc1, active compounds read low 1.04 | locus YGL253W, strain hxk2, active compounds read low 1 | locus YHR013C, strain ard1, active compounds read low 1.01 | locus YHR027C, strain rpn1, active compounds read low 1.02 | [12] 1.02 | [13] 1.02 | locus YHR142W, strain chs7, active compounds read low 1.01 | locus YJL092W, strain hpr5, active compounds read low 1.02 | locus YJL095W, strain BCK1 (second series), active compounds read low 1.02 | [14] 0.978 | locus YJL115W, strain asf1, active compounds read low 1.02 | locus YJL129C, strain trk1, active compounds read low 1.01 | locus YJL154C, strain vps35, active compounds read low 1.02 | locus YJL164C, strain tpk1, active compounds read low 0.999 | locus YJL166W, strain qcr8, active compounds read low 1.03 | [15] 0.961 | locus YKL160W, strain elf1, active compounds read low 1.02 | locus YKR026C, strain gcn3, active compounds read low 1.02 | locus YKR091W, strain srl3, active compounds read low 1.02 | locus YLL001W, strain dnm1, active compounds read low 1.01 | locus YLL026W, active compounds read low 1.02 | locus YLL041C, strain sdh2, active compounds read low 1.02 | locus YLR027C, strain aat2, active compounds read low 1.02 | [16] 0.969 | locus YLR221C, strain rsa3, active compounds read low 0.998 | locus YLR258W, strain gsy2, active compounds read low 1.02 | locus YLR262C, strain YPT6 (second series), active compounds read low 1.02 | locus YLR320W, strain mms22, active compounds read low 1.01 | locus YLR342W, strain FKS1, active compounds read low 1.03 | locus YLR357W, strain rsc2, active compounds read low 1.03 | locus YLR370C, strain arc18, active compounds read low 1.01 | locus YLR384C, strain iki3, active compounds read low 1.02 | locus YML120C, strain ndi1, active compounds read low 1.01 | locus YMR058W, strain fet3, active compounds read low 1.02 | locus YMR125W, strain sto1, active compounds read low 1.01 | locus YMR129W, active compounds read low 1.02 | locus YMR205C, strain PFK2, active compounds read low 1.02 | locus YMR231W, strain pep5, active compounds read low 1.03 | locus YNL071W, strain lat1, active compounds read low 1.02 | [17] 0.96 | locus YNL209W, strain ssb2, active compounds read low 1.01 | locus YNL248C, strain rpa49, active compounds read low 1 | locus YNL322C, strain KRE1 (second series), active compounds read low 1.02 | locus YNR049C, strain mso1, active compounds read low 1.02 | locus YOR001W, strain rrp6, active compounds read low 1.01 | locus YOR070C, strain gyp1, active compounds read low 1.01 | locus YOR080W, strain dia2, active compounds read low 1.02 | locus YOR083W, strain WHI5, active compounds read low 1.02 | locus YOR106W, strain vam3, active compounds read low 1.03 | [18] 1.02 | locus YOR265W, strain rbl2, active compounds read low 1.01 | locus YOR270C, strain vph1, active compounds read low 1.05 | locus YOR290C, strain snf2, active compounds read low 0.995 | locus YPL051W, strain arl3, active compounds read low 1.03 | locus YPL078C, strain atp4, active compounds read low 1.02 | locus YPL106C, strain sse1, active compounds read low 1.03 | locus YPL240C, strain hsp82, active compounds read low 1.01 | [19] 1.02
